In the library only some 5.9% were active in any assay of this set; here they are far more common.
PRMT1 inh: PRMT1 methyltransferase inhibitors, primary screen, biochemical, fluorescence polarization; Protein arginine N-methyltransferase 1 (Homo sapiens), Q99873; recombinant PRMT1, activity-based probe fluorescence polarization; inhibition, % at 2.79 µM; 370,000 compounds, 1.3% hits; AID 652257, 2013;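 active means inhibition above about 21% made by adding two undisclosed values, limit read from the data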
ALR inh: inhibitors of human ALR sulfhydryl oxidase, primary screen, biochemical, H2O2 detection, HRP-luminol luminescence, single point; purified ALR, DTT oxidation; inhibition, % (test concentration not listed); 290,000 compounds, 3.8% hits; AID 485317, 2010;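 active means mean replicate inhibition above about 79%, with every replicate also reaching it, limit read from the data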
Rtt109 Vps75: inhibitors of C. albicans Rtt109/Vps75 HAT, primary screen, biochemical, ThioGlo CoA-SH fluorescence, plate reader | purified Rtt109/Vps75, 4 h | inhibition, % at 34.9 µM | 330,000 compounds, 0.16% hits | AID 540336, 2011;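 active means inhibition of at least 50% in every replicate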
ABHD5-PLIN5 inh: ABHD5-PLIN5 interaction inhibitors, primary screen, cell lysate, split luciferase complementation, luminescence; Perilipin-5 (Homo sapiens) + 1-acylglycerol-3-phosphate O-acyltransferase ABHD5 (Homo …; Split G. princeps luciferase complementation, 4 h; inhibition, % at 4 µM; 360,000 compounds, 0.78% hits; AID 602281, 2012;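 active means inhibition above the mean inhibition across every tested compound plus 3 SD, cut at about 22% in these data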
LANA-H2A inh: blockers of LANA interaction with H2A/H2B – biochemical, FP readout, HTS, primary screen | cell-free LANA-H2A/H2B peptide, fluorescence polarization | inhibition, % (test concentration not listed) | Protein LANA1 (Human herpesvirus 8 type P (isolate GK18)), Q9QR71 | 320,000 compounds, 0.6% hits | AID 2629, 2010; in the data active means inhibition mostly above about 10%, no sharp cut-off; inactive means mostly below about 6.7%
Target sequence (Q9QR71 whole entry, looked up): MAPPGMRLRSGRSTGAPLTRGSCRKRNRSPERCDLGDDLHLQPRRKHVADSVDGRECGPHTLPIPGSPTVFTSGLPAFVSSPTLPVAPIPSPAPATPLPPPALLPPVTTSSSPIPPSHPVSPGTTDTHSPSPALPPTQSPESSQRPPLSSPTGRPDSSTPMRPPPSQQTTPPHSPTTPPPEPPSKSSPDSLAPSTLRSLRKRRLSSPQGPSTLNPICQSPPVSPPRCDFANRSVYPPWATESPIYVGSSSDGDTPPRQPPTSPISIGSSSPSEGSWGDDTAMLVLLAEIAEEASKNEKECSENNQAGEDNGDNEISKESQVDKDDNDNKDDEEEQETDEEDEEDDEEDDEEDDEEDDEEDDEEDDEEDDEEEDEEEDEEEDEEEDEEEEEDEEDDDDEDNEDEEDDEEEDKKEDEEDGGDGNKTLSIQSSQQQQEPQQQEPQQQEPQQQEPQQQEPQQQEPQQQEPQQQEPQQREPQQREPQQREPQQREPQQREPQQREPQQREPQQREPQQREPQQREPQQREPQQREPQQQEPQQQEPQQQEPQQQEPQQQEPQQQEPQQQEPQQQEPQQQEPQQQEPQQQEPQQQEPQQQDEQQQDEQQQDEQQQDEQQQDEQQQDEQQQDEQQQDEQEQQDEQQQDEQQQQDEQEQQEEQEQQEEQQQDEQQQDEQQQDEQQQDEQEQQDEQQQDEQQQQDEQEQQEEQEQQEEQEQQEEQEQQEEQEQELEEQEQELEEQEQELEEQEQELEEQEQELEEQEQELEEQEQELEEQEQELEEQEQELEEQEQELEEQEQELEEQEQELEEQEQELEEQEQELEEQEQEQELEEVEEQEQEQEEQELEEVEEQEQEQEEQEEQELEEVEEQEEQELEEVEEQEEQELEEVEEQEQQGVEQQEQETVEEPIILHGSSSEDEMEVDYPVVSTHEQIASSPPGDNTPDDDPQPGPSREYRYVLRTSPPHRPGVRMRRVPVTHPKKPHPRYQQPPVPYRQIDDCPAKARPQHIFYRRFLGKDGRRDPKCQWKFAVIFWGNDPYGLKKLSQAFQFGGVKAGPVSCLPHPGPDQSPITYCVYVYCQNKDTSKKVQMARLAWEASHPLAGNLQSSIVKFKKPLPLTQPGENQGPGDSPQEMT
rCAG binder: binders of r(CAG) RNA repeats, primary screen, biochemical, fluorescence | r(CAG) RNA repeat, TO-PRO-1 dye displacement fluorescence | 370,000 compounds, 1.3% hits | inhibition, % at 3 µM | AID 651821, 2012;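 active means inhibition above the plate cutoff, the mean of all test compounds on that plate plus 3 SD, cut at about 35% in these data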;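 further: higher means more dye released from RNA so lower well fluorescence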
rCAG binder conf: small molecules binding CAG repeat RNA – biochemical, fluorescence, confirmation | inhibition, % at 3 µM | shares compounds with rCAG binder | r(CAG) RNA repeat, TO-PRO-1 dye displacement fluorescence | 4,300 compounds, 70% hits | AID 652065, 2013;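 active means inhibition above a per-plate cutoff, the mean inhibition of sample wells plus 3 SD, cut at about 35% in these data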;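 further: loss of TO-PRO-1 fluorescence as compound displaces dye from 1x1 AA loop RNA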
DNA CAG counter: displacement of TO-PRO-1 from CAG DNA duplex, counter-screen for rCAG RNA repeat binder project, biochemical, fluorescence, TO-PRO-1 dye, d(CAG) DNA oligo. AID 652068, 2013. shares compounds with rCAG binder. d(CAG) DNA oligo TO-PRO-1 dye displacement. 4,300 compounds, 94% hits. inhibition, % at 3 µM;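 active means inhibition above its plate's cutoff, the mean test-well inhibition plus 3 SD, cut at about 4.8% in these data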;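 further: hits displace the dye from DNA and so lower well fluorescence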
Of the large screens only hits and unclear results are named; the others gave an inactive call (follow-up assays come after a bar, where shown).

C=CCN1[C@@H](C)COc2cccc(F)c2S1(=O)=O	none (no result: ALR inh, Rtt109 Vps75, ABHD5-PLIN5 inh, LANA-H2A inh)
CN(C)c1ccc(-c2csc(C(O)c3ccc(F)c(F)c3)n2)cc1 (stereo not drawn)	none (no result: ALR inh, Rtt109 Vps75, LANA-H2A inh)
COc1ccccc1CCC(=O)Nc1ccc(S(=O)(=O)Nc2cc(C)nc(C)n2)cc1	none
COc1ccc(CSC(=S)NNc2ccccc2)cc1	none (no result: ALR inh, Rtt109 Vps75, LANA-H2A inh)
Cc1ccc(CNC(=O)O[C@H]2CC[C@@]34CCCN3C(=O)CCC[C@H]4[C@H]2C)o1	none (no result: ALR inh, Rtt109 Vps75, ABHD5-PLIN5 inh, LANA-H2A inh, rCAG binder)
COC(=O)c1c(-c2ccccc2)csc1N1C(=O)Nc2ccccc2N1O	none
COc1ccc(-c2csc(Nc3ccc(S(=O)(=O)Nc4cc(OC)nc(OC)n4)cc3)n2)cc1	rCAG binder 90 | rCAG binder conf 90 | DNA CAG counter 57
C[C@H]1CN([C@@H](C)CO)C(=O)c2cc(Br)cnc2O[C@H]1CN(C)C(=O)Cc1ccccn1	none (no result: ALR inh, Rtt109 Vps75, LANA-H2A inh)
COc1ccc(N2CCN(CC(=O)NCc3ccccc3)CC2)cc1	none
O=C(O)COc1ccc(/C=C/c2ccc3cccc([N+](=O)[O-])c3n2)cc1	rCAG binder 37 (no result: ALR inh, LANA-H2A inh) | rCAG binder conf inactive | DNA CAG counter 8.4
COc1ccc(N(CC(=O)Nc2cc(OC)c(OC)cc2C(=O)O)S(=O)(=O)c2c(C)noc2C)cc1	rCAG binder 41 | rCAG binder conf inactive | DNA CAG counter inactive
Cc1c(C(=O)NCc2ccccc2C(F)(F)F)sc(=O)n1Cc1ccc2ccccc2c1	none (no result: ALR inh, Rtt109 Vps75, LANA-H2A inh)
O=C(O)c1cccc(NS(=O)(=O)c2ccc(Oc3ccc(S(=O)(=O)Nc4cccc(C(=O)O)c4)cc3)cc2)c1	rCAG binder 47 | rCAG binder conf inactive | DNA CAG counter inactive
COc1cccc(NC(=O)Nc2nnc(Cc3ccccc3)s2)c1	rCAG binder 41 | rCAG binder conf inactive | DNA CAG counter 15
O=c1[nH]c2ccc(S(=O)(=O)N3CCC(Cc4ccccc4)CC3)cc2o1	rCAG binder 48 | rCAG binder conf 46 | DNA CAG counter 14
CC(C)NC(=O)N[C@H]1C[C@@H]2O[C@H](CO)CC[C@@H]2O[C@@H]1CCc1ccc(-c2ccccc2F)cc1	none (no result: ALR inh, Rtt109 Vps75, ABHD5-PLIN5 inh, LANA-H2A inh)
CN(Cc1ccco1)S(=O)(=O)c1ccc2c(c1)CCN2C(=O)CC(C)(C)C	none (no result: ALR inh, Rtt109 Vps75, ABHD5-PLIN5 inh, LANA-H2A inh)
O=C(N/N=C/c1ccc([N+](=O)[O-])o1)c1ccccc1NS(=O)(=O)c1cccs1	rCAG binder 45.4 | rCAG binder conf 40.6 | DNA CAG counter 15.1
COc1ccc(C)cc1NC(=S)NNC(=O)c1c(Br)cnn1C	rCAG binder 54 (no result: ALR inh) | rCAG binder conf inactive | DNA CAG counter 4.4
O=C(O)CCSc1nnc(COc2cccc3ccccc23)n1-c1cccc(Cl)c1	rCAG binder 44.2 | rCAG binder conf 44.9 | DNA CAG counter 11.8
CC(C)(C)c1ccc(S(=O)(=O)NC(=O)C2(C)CCN2C(=O)Cc2ccc(-c3ccccc3)cc2)cc1 (stereo not drawn)	rCAG binder 72 (no result: ALR inh, Rtt109 Vps75, LANA-H2A inh) | rCAG binder conf 86 | DNA CAG counter 49
NC(c1csc(NC(=O)Nc2cccc(Cl)c2)n1)c1ccccc1Cl (stereo not drawn)	rCAG binder 41 (no result: ALR inh, Rtt109 Vps75, LANA-H2A inh) | rCAG binder conf 50 | DNA CAG counter 17
S=c1[nH]nc(C2CCCCC2)n1/N=C/c1ccncc1	none
CC1CCCCN1Cc1c(O)ccc2c(=O)c(-c3ccc(Cl)cc3)coc12 (stereo not drawn)	none
CCN(CC)S(=O)(=O)c1ccc(NS(=O)(=O)c2ccc(C)c(C)c2)cc1	none
CC(=O)Nc1cc(-c2cccc(C(=O)N(C)C)c2)cn2c(-c3ccc(C(C)=O)cc3)cnc12	none (no result: ALR inh, Rtt109 Vps75, LANA-H2A inh)
Cc1cc(=O)oc2cc(OC(C)C(=O)NCC3CCC(C(=O)O)CC3)ccc12 (stereo not drawn)	none
COc1cc(/C=C2/C(=O)N(c3ccc(Br)cc3)N=C2C)cc(OC)c1OC	none (no result: PRMT1 inh, ALR inh, LANA-H2A inh, rCAG binder)
Cc1cccc(N2CCN(CC(=O)Nc3ccc(S(=O)(=O)N4CCOCC4)cc3)CC2)c1C	none
CCOc1ccc2nc(NS(=O)(=O)Cc3ccccc3)sc2c1	rCAG binder 44.1 | rCAG binder conf inactive | DNA CAG counter 10.0
NNC(=O)c1n[nH]c2c1CC(C1CCCCC1)CC2 (stereo not drawn)	none
CC1(C)OC(=O)C2=C(C[C@@H](CCc3ccccc3)O[C@H]2C2CCCC2)O1	none (no result: ALR inh, Rtt109 Vps75, LANA-H2A inh)
CC1=CC(c2ccc(Cl)cc2)n2nc(NS(=O)(=O)c3ccc(C)cc3)nc2N1 (stereo not drawn)	ALR inh 96.4, rCAG binder 46.8 | rCAG binder conf 51.6 | DNA CAG counter 17.0
Cc1ccc(NS(=O)(=O)c2ccc(Cl)c(N=Nc3c(O)[nH]c(=O)[nH]c3=O)c2)cc1Cl	rCAG binder 66.5 | rCAG binder conf 76.1 | DNA CAG counter 35.7
O=C(O)c1cccc(NS(=O)(=O)c2ccc(-c3ccc(S(=O)(=O)Nc4cccc(C(=O)O)c4)cc3)cc2)c1	rCAG binder 43 (no result: ALR inh, Rtt109 Vps75) | rCAG binder conf inactive | DNA CAG counter inactive
CSc1ncnc2c1ncn2CCCNCCCc1ccccc1	none (no result: ALR inh, Rtt109 Vps75, LANA-H2A inh)
CCCNC(=O)C(Cc1ccccc1)NC(=O)Cc1ccccc1 (stereo not drawn)	none
Cc1ccc(-n2cccc2/C=C2\C(=N)N3N=C(C(C)C)SC3=NC2=O)cc1	none
NC1(N2SC(S)=C3CCCC=C32)CCCCC1	none (no result: ALR inh, Rtt109 Vps75, ABHD5-PLIN5 inh, LANA-H2A inh)
COc1ccccc1CNC(=O)C[C@H]1CC[C@H]2[C@H](COc3ccc(NS(=O)(=O)c4ccc(C)cc4)cc3C(=O)N2C)O1	none (no result: ALR inh, Rtt109 Vps75, ABHD5-PLIN5 inh, LANA-H2A inh)
CCCCN(Cc1ccccc1)S(=O)(=O)c1ccc2[nH]c(=O)oc2c1	rCAG binder 39 | rCAG binder conf inactive | DNA CAG counter 8.0

Compound activity deposited in PubChem BioAssay by several laboratories.
